This note sets out measurements from the supplement of paper PMC11219838.

SMILES strings stand for the structures. Values without a mark were called inactive.

For the assay, the system named is Caenorhabditis elegans L1 (N2). Kind of assay: survival and reproduction score of C. elegans L1 (0: 0-10 living worms, 1: 11-20, 2: 21-50, 3: >50, 4: overgrown) (score 0-4); higher = more worms, less nematicidal, active = 1 or less; extreme values may be limits of the assay. The following applies: 60 µM; 6 days; temperature: 20 °C. Put shortly:
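About 20 synchronized C. elegans N2 L1s were added per 96-well well with E. coli HB101 in liquid NGM, and compound was pinned to 60 µM final (0.6% v/v DMSO). Sealed plates were shaken at 200 rpm for 6 days at 20 °C. Survival and reproduction were scored under a dissection microscope as an ordinal score of living worms per well. The scale ran 0 (0–10 worms) to 4 (overgrown, starved), and two biological replicates were averaged.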
With `CC(C)C(=O)Nc1ccccc1-c1nc(-c2ccncc2)no1`, the “survival and reproduction score” value was 4.

As for `COc1ccc(-c2noc(CSc3nc4cc(C)ccc4[nH]3)n2)cc1`, the “survival and reproduction score” value is 4.

In the case of `CC(=O)Nc1cccc(-c2nnc(SCc3ccccc3)o2)c1`, the “survival and reproduction score” value is 4.

For the molecule `COc1ccc(Cl)cc1-c1noc(-c2cccc(C)c2)n1`, the “survival and reproduction score” value was 4.

`Clc1ccc(-c2noc(COc3ccc4c(c3)OCO4)n2)cc1`: the “survival and reproduction score” value was 4.

`Cc1ccc(CSc2nnc(-c3ccco3)o2)c(C)c1`: the “survival and reproduction score” value is 0 (active).

Consider `Cc1cccc(-c2noc(-c3ccc(C)c(Cl)c3)n2)c1`, for which the “survival and reproduction score” value is 4.

Take `COc1ccccc1OCc1nc(-c2cccc(C)c2)no1`: the “survival and reproduction score” value was 4.

In the case of `O=C(CSc1nnc(-c2ccccc2)o1)NCc1ccccc1`, the “survival and reproduction score” value was 4.

`Brc1ccccc1-c1nc(-c2ccccn2)no1`: the “survival and reproduction score” value was 2.

With `Cn1c(SCc2nc(-c3cccs3)no2)nnc1-c1ccco1`, the “survival and reproduction score” value is 4.

With `O=C(CSc1nnc(-c2ccc(Cl)cc2)o1)c1ccccc1`, the “survival and reproduction score” value was 4.

For the molecule `Cc1ccc(C)c(-c2nc(-c3ccncc3)no2)c1`, the “survival and reproduction score” value is 0 (active).

As to `Brc1ccc(-c2nnc(SCc3ccccc3)o2)cc1`, the “survival and reproduction score” value was 4.

With `COc1cccc(-c2noc(COc3cccc(C)c3)n2)c1`, the “survival and reproduction score” value is 4.

For `Clc1cccc(-c2nc(-c3ccncc3)no2)c1`, the “survival and reproduction score” value is 0 (active).

Consider `CCOc1cc(-c2nc(-c3ccc(C)nc3OC)no2)cc(OCC)c1OCC`, for which the “survival and reproduction score” value is 4.

For `Cc1ccc(-c2noc(-c3ccc(Br)o3)n2)s1`, the “survival and reproduction score” value is 0 (active).

Regarding `COc1ccccc1OCc1nc(-c2ccccc2)no1`, the “survival and reproduction score” value is 4.

Regarding `Ic1ccc(-c2nc(-c3cccnc3)no2)cc1`, the “survival and reproduction score” value was 0 (active).

Regarding `Cc1cccc(OC(C)c2nc(-c3ccncc3)no2)c1` (stereo not drawn), the “survival and reproduction score” value is 4.

With `O=C(CSc1nnc(-c2cccc(Cl)c2)o1)Nc1nccs1`, the “survival and reproduction score” value was 4.

`FC(F)(F)c1ccc(-c2noc(-c3ccccc3Cl)n2)cc1`: the “survival and reproduction score” value is 4.

As for `Cc1cccc(OCc2nc(-c3ccc(-n4cccc4)cc3)no2)c1`, the “survival and reproduction score” value was 4.

On to `COc1cccc(-c2nnc(SCc3ccccc3C)o2)c1`, for which the “survival and reproduction score” value was 4.

As to `CC(=O)c1cccc(NC(=O)CSc2nnc(-c3ccccc3)o2)c1`, the “survival and reproduction score” value is 4.

As for `CCN(C(=O)CSc1nnc(-c2ccncc2)o1)c1ccccc1`, the “survival and reproduction score” value is 4.

With `Fc1ccc(-c2nc(-c3ccc4c(c3)OCO4)no2)cc1`, the “survival and reproduction score” value is 4.

Take `CCCCC(=O)Nc1ccccc1-c1nc(-c2ccncc2)no1`: the “survival and reproduction score” value is 4.

As for `COc1ccc(-c2noc(COc3ccc(C(C)(C)C)cc3Br)n2)cc1`, the “survival and reproduction score” value is 4.

On to `FC(F)(F)c1cccc(-c2noc(-c3cccnc3)n2)c1`, for which the “survival and reproduction score” value was 1 (active).

As for `COc1ccc(C(=O)CSc2nnc(-c3ccccc3)o2)cc1`, the “survival and reproduction score” value was 4.

Regarding `Cc1cc(OCc2nc(-c3ccccc3)no2)ccc1Cl`, the “survival and reproduction score” value is 4.

For the molecule `Cc1cc(C)nc(SCc2nc(-c3ccccc3)no2)n1`, the “survival and reproduction score” value is 4.

Take `O=C(NCc1cccnc1)c1ccccc1-c1nc(-c2ccccc2Cl)no1`: the “survival and reproduction score” value was 4.

In the case of `Cc1ccc(-c2noc(CSc3nc4ccccc4[nH]3)n2)cc1`, the “survival and reproduction score” value was 4.

`COc1cccc(-c2noc(COc3cccc(C)c3C)n2)c1`: the “survival and reproduction score” value is 2.

In the case of `O=C(CSc1nnc(-c2ccccc2)o1)Nc1ccccc1C(F)(F)F`, the “survival and reproduction score” value is 4.
